Screens deposited in PubChem by National Center for Advancing Translational Sciences (NCATS).
The list is not random: actives were taken first. Their share in the collection is about 7.5%.
FLuc counter: firefly luciferase modulation, counter-screen for miR-21 project; purified FLuc, Km substrates, luminescence inhibition; Potency, µM (series often up to 57.5 µM), inactives show at the highest dose activity change, negative = inhibition, most hits filed as inhibitors; 6.9% of 360,000 active; AID 588342;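 further: plate controls were vehicle for no effect and reference inhibitor for full effect; nearly all actives have a fitted effect of over 55% in size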
Target sequence (P08659 whole entry, looked up): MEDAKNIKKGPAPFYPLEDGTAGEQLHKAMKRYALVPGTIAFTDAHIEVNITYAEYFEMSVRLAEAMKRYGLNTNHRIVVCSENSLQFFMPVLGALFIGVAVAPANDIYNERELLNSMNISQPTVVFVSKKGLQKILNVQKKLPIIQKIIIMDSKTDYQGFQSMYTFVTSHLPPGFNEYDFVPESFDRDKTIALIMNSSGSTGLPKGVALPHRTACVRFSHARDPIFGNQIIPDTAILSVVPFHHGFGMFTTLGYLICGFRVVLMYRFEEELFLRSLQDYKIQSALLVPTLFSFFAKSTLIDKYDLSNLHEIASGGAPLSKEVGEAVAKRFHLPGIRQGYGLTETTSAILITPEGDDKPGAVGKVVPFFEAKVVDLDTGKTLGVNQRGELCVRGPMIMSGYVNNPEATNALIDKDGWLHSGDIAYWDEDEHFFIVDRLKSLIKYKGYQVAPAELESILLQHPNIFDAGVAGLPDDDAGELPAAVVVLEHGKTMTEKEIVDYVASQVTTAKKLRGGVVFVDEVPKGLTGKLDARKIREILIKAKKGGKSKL
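Purified P. pyralis luciferase (10nM final) with 10uM D-luciferin and 10uM ATP (Km levels) in 50mM Tris acetate pH 7.5, 10mM Mg acetate, 0.01% Tween-20, 0.05% BSA; qHTS 6-point titration, ~60 µM downward; luminescence read.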
SMN2 splice up: SMN2 splice variant enhancement. HEK293 SMN2-luciferase splicing reporter, luminescence, 30-36 h. Potency, µM (series often up to 46.1 µM), for the others: at the highest dose activity change, positive = activation, usual class: activators. 2.8% of 210,000 active. AID 1458; further: % of control where 0% means no effect; nearly all actives have a fitted effect of over 55% in size
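HEK293 cells carry an SMN2 minigene-luciferase reporter in which exon 7 inclusion puts luciferase in frame. Cells were seeded at 2000 cells/well, attached for 10-12 hours, then exposed to compounds for 30-36 hours at 37C before ONE-Glo luminescence.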
Rab9 prom act: Rab9 promoter activation; Huh7 Rab9 promoter-luciferase reporter, luminescence, 24 h; Potency, µM (titrated, usually from 9.22 µM), for the others: at the highest dose activation, negative = inhibition, hits mostly activators; 2.8% of 320,000 active; AID 485297; further: % of control where 0% means no effect; nearly all actives have a fitted effect of over 60% in size
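Huh7 cells stably carrying a Rab9 promoter-luciferase reporter, 1500 cells per well in OP-MEM I with 10% FBS, treated with compound 24 hours at 37C. Luciferase activity read by luminescence after 10 minutes with Amplite reagent.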
NPC1 promoter act: activates the NPC1 promoter; Huh7 NPC1 promoter luciferase reporter, 24 h; Potency, µM (highest dose often 9.22 µM), for inactives: top-dose activation, hits mostly activators; 2.4% of 320,000 active; further: % of control where 0% means no effect; nearly all actives have a fitted effect of over 60% in size
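Readout is luciferase luminescence, reflecting NPC1 promoter activation in stably transfected Huh7 cells after 24 h compound exposure at 37 °C in reduced-serum medium with 10% FBS.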
ELG1 genotoxic: genotoxicity induction in ELG1-luciferase HEK293T cells; Potency, µM (top dose mostly 46 µM), for inactives: at the highest dose activity change, positive = activation, usual class: activators; 1.3% of 330,000 active; HEK293T ELG1-luciferase reporter, luminescence, 16 h; AID 504466; further: % of control where 0% means no effect; nearly all actives have a fitted effect of over 60% in size
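Step 1: seed 2,000 HEK293T ELG1-luciferase cells per well. Step 2: add compound or DMSO, incubate 16 hr at 37 °C. Step 3: ONE-Glo, 30 min at room temperature, read luminescence.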
* marks the source's active call; other numbers are inactive results; ? = inconclusive; · = not tested or not shown; ! = not confirmed by another sample; [ ] = remark or other dose. The call rests on the fitted dose curve; in most records, active means well fitted curve in the direction sought with a large enough effect; inconclusive means small, poorly fitted or top-dose-only effect, or another doubt; inactive means no such curve, though single readings can be large; an effect the other way counts as inactive or inconclusive. Potency means the concentration at half of the fitted maximal effect.

SMILES	FLuc counter	SMN2 splice up	Rab9 prom act	NPC1 promoter act	ELG1 genotoxic
O=C1OC(c2ccc(F)cc2)=C/C1=C\c1ccc(O)cc1	10.7µM*	·	13.5%	7.7%	1.3%
CN(CCc1ccccn1)C(=O)Nc1cccc(Cl)c1	0.6%	·	1.5%	-1.6%	2.4%
CCOC(=O)c1cccc(NC(=O)c2cc3ccccn3n2)c1	3.01µM*	·	·	·	·
COc1ccc(NC(=O)CN(C)C(=O)c2cn(-c3ccccc3)nc2-c2cccs2)cc1	16.9µM*	·	-4.9%	-1.7%	-24.8%
CCN(C(=O)CO/N=C/c1ccc(OC)cc1OC)c1c(N)n(Cc2ccccc2)c(=O)[nH]c1=O	·	·	-3.4%	0.7%	0.2%
O=S(=O)(NCC(c1cccnc1)N1CCN(c2ccc(F)cc2)CC1)c1ccc(F)cc1 (configuration not stated)	7.4%	-11.8%	-5.9%	1.3%	-16.0%
CCSc1ccccc1C(=O)NCCCn1ccnc1	2.8%	-0.6%	-7.6%	5.5%	-2.9%
COc1ccc(C(=O)Cc2cc(OC)c(OC)cc2[N+](=O)[O-])c(OC)c1	16.9µM*	0.5%	21.6%	16.7%	3.8%
O=C(Cc1ccc([N+](=O)[O-])cc1)Nc1ccon1	-1.1%	·	0.2%	-1.3%	1.5%
Cc1noc(/C=C/c2cccnc2)c1[N+](=O)[O-]	1.9%	·	-16.4%	-21.4%	-12.0%
Cc1cccc(NC(=O)C(=O)NCC2CCCO2)c1 (configuration not stated)	21.3µM*	·	0.708µM*	2.51µM*	?
O=C(Nc1ccc(N2CCCCC2)cc1)c1ccc2ccccc2n1	4.78µM*	52.9%	2.82µM*	?	?
CN(C)c1ccc(/C=C/c2ccc3ccccc3[n+]2C)cc1	?	-74.0%	-46.8%	-34.8%	10.2%
S=C(c1ccc(-c2cccc(Cl)c2)o1)N1CCCCC1	2.69µM*	11.2µM*	2.51µM*	3.55µM*	?
COc1ccc2c(-c3cccnc3)cc(=O)[nH]c2c1	0.2%	4.7%	-7.7%	0.2%	12.0%
CCCCCOC(=O)NCC(O)c1ccccc1 (configuration not stated)	13.5µM*	?	4.47µM*	2.51µM*	?
COc1ccc(Oc2ccc(-c3ccn[nH]3)cc2)cc1	23.9µM*	·	?	?	10.3%
O=C(/C=C/c1ccccc1)c1ccc(O)cc1	·	-3.8%	·	·	·
CC1=NN(c2ccccc2)C(=O)/C1=C/c1ccc[nH]1	16.9µM*	10µM*	2.7%	16.0%	?
Cc1ccc(Nc2nn3c(=O)c4cc5c(cc4nc3s2)OCO5)cc1Cl	-2.8%	1.5%	·	·	·
Cc1cc(NC(=O)Nc2ccccc2Cl)no1	15.1µM*	·	27.7%	19.3%	7.5%
O=C(OCC(=O)N1CCOCC1)c1ccccc1O	23.9µM*	·	3.98µM*	?	?
O=C(CNC(=O)c1ccccc1)Nc1cccc(C(F)(F)F)c1	-0.4%	16.3%	11.5%	-0.4%	-0.4%
COc1ccc2c(CC(=O)Nc3nc(C)cs3)coc2c1	23.9µM*	-3.1%	?	9.9%	-3.3%
COc1cc(C(=O)Nc2ccc(C)cn2)ccc1OCC(=O)N1CCOCC1	16.9µM*	·	2.1%	1.7%	6.8%
SMILES	FLuc counter	SMN2 splice up	Rab9 prom act	NPC1 promoter act	ELG1 genotoxic
O=C(/C=C/c1ccc(-c2ccccc2)cc1)NCc1cccnc1	7.57µM*	·	12.9%	20.6%	2.4%
COc1c(C)cc(Br)cc1C(=O)Nc1ccc(N2CCN(S(C)(=O)=O)CC2)cc1	2.1%	-0.4%	-0.9%[1.84 µM]	-5.4%	6.1%
O=C(NN=Cc1ccc(F)c(F)c1)c1ccc(NS(=O)(=O)c2cccs2)cc1	·	·	·	·	3.9%
O=C(NCc1ccc(F)cc1)c1c2c(nc3ccccc13)CCN(Cc1ccccc1)C2	12.0%	19.0%	-4.2%	-3.3%	0.1%
Cc1ccc(/C=C/C(=O)Nc2cccc(S(=O)(=O)N3CCOCC3)c2)o1	?	-15.2%	-0.6%	6.4%	-1.3%
CS(=O)(=O)c1ccc(Cl)c(C(=O)NCC2CCCCC2)c1	-0.2%	·	-0.3%	-6.1%	-1.1%
CCOC(=O)c1c(C)[nH]c(C(=O)N/N=C\c2ccccc2O)c1C	6.75µM*	-78.0%	-6.3%	-6.7%	?
CC(=O)Nc1ccc(CCc2nc3ccccc3[nH]2)cc1	-7.1%	·	18.3%	1.3%	7.3%
COCCOc1ccc(C(F)(F)F)cc1NC(=O)c1ccc(C(F)(F)F)cc1	2.0%	·	10.4%	0.2%	1.4%
CC1CCN(c2nc3ccccc3n2CC(=O)c2ccccc2)CC1	1.4%	-12.3%	10.4%	-2.4%	0.4%
CCc1ccc(OCC(=O)NC(=S)Nc2ccc(Br)c(C)n2)cc1	-0.5%	·	26.0%	-5.2%	3.4%
CCOC(=O)c1c(C)[nH]c(C(=O)COC(=O)CCSc2ccccc2)c1C	16.9µM*	23.2%	2.5%	9.4%	?
O=C(O)c1ccc(/C=N/Nc2nc3ccccc3[nH]2)cc1	?	·	9.1%	12.9%	-0.7%
Cn1ncc2c(=O)[nH]cnc21	2.6%	5.5%	-2.7%	-1.6%	0.1%
Cc1cc(C)c(NC(=O)COc2ccccc2C(=O)Nc2ccc3c(c2)oc2ccccc23)c(C)c1	13.5µM*	-4.4%	0.1%	-3.9%	13.3%
CCc1ccc(-c2nc(NC(=S)NC(=O)c3cccs3)sc2C)cc1	2.5%	16.1%	0.8%	2.9%	2.7%
O=C(NC1=NC2CCCCC2N1)c1ccccc1 (configuration not stated)	1.51µM*	15.1%	0.316µM*	0.398µM*	0.581µM*
CC1S/C(=N/N=C/c2cccs2)NC1=O (configuration not stated)	?	·	2.3%	0.2%	14.4%
CCN(C[C@H]1N[C@@](CC)(C(=O)OC)[C@H]2C(=O)N(Cc3ccccc3)C(=O)[C@@H]12)C(=O)COC	·	·	·	·	-0.3%
Cc1ccc(C(=O)OCC(=O)c2ccccc2)cc1	1.9µM*	·	0.562µM*	0.316µM*	0.58µM*
O=C(COC(=O)Cc1ccccc1[N+](=O)[O-])NCc1ccc(Cl)cc1	4.3%	-13.8%	0.7%	-1.9%	-1.2%
CC(=O)Nc1cccc(-c2nn[nH]n2)c1	-0.8%	·	-9.0%	-3.0%	-0.2%
COc1ccccc1C(=O)CSc1ccccn1	16.9µM*	27.9%	?	28.3%	?
Cc1cc(C)n(CCOC(=O)c2sc3ccccc3c2Cl)n1	8.49µM*	-11.5%	3.2%	-1.5%	11.3%
COc1ccc2nc(Nc3nc(C)c(CCC(C)C)c(=O)[nH]3)nc(C)c2c1	-1.5%	4.1%	-8.9%	-9.4%	-6.3%
